What was measured:
Details in all cases: concentration: 1 μM,replicates: in singlicate; n = 1
[1] = system: LCK
[2] = system: LIMK1
[3] = system: LIMK2
[4] = system: T1, LKB1
T1 construct: gene STK11

[5] = system: T2, LOK
T2 construct: gene STK10

[6] = system: LRRK2
[7] = system: LTK
[8] = system: LYN
[9] = system: T3, LZK
T3 construct: gene MAP3K13

[10] = system: MAK
[11] = system: MAP3K15
[12] = system: MAP3K1
[13] = system: MAP3K2
[14] = system: MAP3K3
[15] = system: MAP3K4
[16] = system: MAP4K2
[17] = system: MAP4K3
[18] = system: MAP4K4
[19] = system: MAP4K5
[20] = system: MAPKAPK2
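Note: KINOMEscan kinase panel screen.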

| Structure (SMILES) | %Inh [1] | %Inh [2] | %Inh [3] | %Inh [4] | %Inh [5] | %Inh [6] | %Inh [7] | %Inh [8] | %Inh [9] | %Inh [10] | %Inh [11] | %Inh [12] | %Inh [13] | %Inh [14] | %Inh [15] | %Inh [16] | %Inh [17] | %Inh [18] | %Inh [19] | %Inh [20] |
| --- | --- | --- | --- | --- | --- | --- | --- | --- | --- | --- | --- | --- | --- | --- | --- | --- | --- | --- | --- | --- |
| Cl.Cl.NC[C@H](CC1CCCCC1)NC(=O)c1ccc(-c2ccnc3[nH]ccc23)s1 [GSK1581428] | 37% | 0% | 0% | 50% | 31% | 49% | 0% | 0% | 0% | 0% | 25% | 12% | 40% | 33% | 10% | 95.7% | 47% | 20% | 12% | 0% |
| COc1cc2ncn(-c3cc(OCC4CCCCC4)c(C(N)=O)s3)c2cc1OC [GSK204559] | 37% | 2% | 13% | 0% | 63% | 20% | 10% | 0% | 0% | 18% | 0% | 30% | 0% | 0% | 0% | 0% | 0% | 35% | 38% | 0% |
| CNC(=O)c1ccccc1Nc1nc(Nc2cccc(CS(C)(=O)=O)c2)ncc1C.O=CO [GSK1520489] | 99.8% | 47% | 0% | 0% | 99.8% | 90% | 89% | 95.1% | 97.3% | 0% | 9% | 10% | 94.4% | 94% | 85% | 96.3% | 91% | 0% | 4% | 0% |
| CCCC(=O)Nc1n[nH]c2ncccc12 [SB-601436] | 14% | 0% | 0% | 0% | 3% | 0% | 4% | 0% | 0% | 7% | 29% | 0% | 5% | 34% | 11% | 5% | 0% | 0% | 0% | 16% |
| Cc1cccc2c(-c3ccncc3)c(-c3ccc(F)cc3)nn12.Cl [GW461487] | 19% | 0% | 4% | 4% | 0% | 26% | 100% | 0% | 5% | 26% | 100% | 13% | 19% | 0% | 20% | 0% | 0% | 9% | 0% | 0% |
| Cc1cccc(-c2nc(Nc3ccncc3)c3sccc3n2)n1 [GW869641] | 20% | 11% | 5% | 0% | 79% | 0% | 35% | 18% | 4% | 0% | 30% | 37% | 44% | 28% | 0% | 50% | 5% | 37% | 11% | 0% |
| O=C(Nc1ccccc1)c1cccc(Oc2ccc3nccn3n2)c1 | 13% | 12% | 23% | 0% | 7% | 0% | 20% | 4% | 0% | 32% | 0% | 10% | 0% | 0% | 20% | 2% | 0% | 0% | 0% | 0% |
| O=c1[nH]cc(-c2ccc(O)cc2)c2sc(-c3ccncc3)cc12 [GSK1033723] | 7% | 0% | 23% | 13% | 0% | 0% | 0% | 0% | 4% | 31% | 0% | 13% | 7% | 0% | 0% | 0% | 0% | 0% | 0% | 0% |
| COC(=O)c1cccc(NC(=O)NC2CCN(c3ccnc(Nc4cc(OC)c(OC)c(OC)c4)n3)C2)c1 (stereo not shown) [GSK1379767] | 7% | 0% | 35% | 0% | 45% | 0% | 83% | 0% | 54% | 36% | 0% | 0% | 0% | 0% | 7% | 0% | 3% | 15% | 35% | 0% |
| CS(=O)(=O)Nc1ccc(-c2ccnc3[nH]ccc23)cc1 [GSK993273] | 25% | 0% | 13% | 0% | 0% | 35% | 0% | 0% | 8% | 0% | 37% | 18% | 58% | 32% | 0% | 30% | 44% | 2% | 0% | 0% |
| COc1cc2nccc(Nc3ccc(Oc4ccccc4)cc3)c2cc1OC.Cl [GI261656] | 99.2% | 0% | 14% | 13% | 0% | 0% | 0% | 71% | 5% | 1% | 0% | 21% | 0% | 0% | 0% | 0% | 0% | 0% | 0% | 0% |
| CC(C(=O)NC1CCN(c2ccnc(Nc3ccc(F)cc3)n2)C1)c1ccc(Cl)cc1 (stereo not shown) [GSK1379713] | 22% | 0% | 0% | 0% | 0% | 14% | 0% | 0% | 0% | 12% | 0% | 0% | 0% | 0% | 17% | 0% | 0% | 12% | 4% | 26% |
| CN1CCN(CCCNc2nccc(-c3c(-c4ccc(F)cc4)nn4cc(C(N)=O)ccc34)n2)CC1 [GW622475] | 51% | 0% | 9% | 0% | 0% | 2% | 39% | 0% | 0% | 50% | 0% | 24% | 0% | 0% | 16% | 0% | 0% | 65% | 33% | 0% |
| N#Cc1cccc(C(=O)NC2CCN(c3ccnc(Nc4ccc(F)cc4)n3)C2)c1 (stereo not shown) [GSK1379708] | 22% | 0% | 0% | 0% | 0% | 0% | 0% | 0% | 0% | 18% | 0% | 1% | 11% | 0% | 33% | 0% | 0% | 7% | 1% | 14% |
| CCOC(=O)N1CCC(n2cnc(-c3ccc(F)cc3)c2-c2ccnc(N)n2)CC1 [SB-219952] | 0% | 8% | 13% | 15% | 100% | 0% | 17% | 9% | 15% | 0% | 36% | 29% | 6% | 11% | 6% | 0% | 0% | 9% | 4% | 24% |
| COc1cc2c(Nc3ccc(NC(=O)c4ccccc4)cc3)ncnc2cc1OCCCN1CCOCC1 [GSK301329] | 87% | 3% | 0% | 0% | 77% | 33% | 27% | 52% | 55% | 0% | 0% | 9% | 11% | 0% | 47% | 0% | 6% | 11% | 63% | 23% |
| Cl.Nc1n[nH]c2cc(-c3ccccn3)ccc12 [GSK2189892] | 12% | 0% | 0% | 12% | 0% | 0% | 0% | 0% | 0% | 29% | 0% | 0% | 0% | 0% | 0% | 0% | 0% | 6% | 0% | 7% |
| CC(C)c1nc(-c2cccc(NS(=O)(=O)c3ccccc3)c2)c(-c2ccnc(Nc3ccc4c(c3)CN(C)CC4)n2)s1 [GSK1649598] | 99.8% | 100% | 100% | 0% | 97.5% | 0% | 5% | 98% | 45% | 53% | 30% | 6% | 98.5% | 84% | 79% | 0% | 96.9% | 95.5% | 98.9% | 0% |
| CCn1c(-c2nonc2N)nc2cncc(CNC3CCNCC3)c21.Cl [SB-747651] | 0% | 14% | 13% | 0% | 0% | 43% | 25% | 0% | 8% | 29% | 3% | 6% | 13% | 0% | 14% | 0% | 0% | 0% | 0% | 19% |
| COc1cc(Nc2nccc(N3CCC(NC(=O)c4cccc(C#N)c4)C3)n2)cc(OC)c1OC (stereo not shown) [GSK1379751] | 0% | 92.6% | 17% | 0% | 0% | 0% | 2% | 0% | 33% | 7% | 0% | 2% | 19% | 0% | 0% | 0% | 0% | 0% | 0% | 0% |
